# Several values for one entry are separate records, joined by “and”; a condition that tells them apart may be missing. Identical values can stand only once. Inconclusive results are not listed. A call without a number means that no potency is given here. Activity calls are given as the source filed them. Unless noted, the call rests on the fitted dose curve.
# Assays:
# [1] = target: Thyroid hormone receptor beta (Homo sapiens) (UniProt P10828); assay: qHTS assay for small molecule agonists of thyroid hormone receptor beta signaling (AID 588545)
# Sequence of Thyroid hormone receptor beta (Homo sapiens) (P10828 whole entry, looked up): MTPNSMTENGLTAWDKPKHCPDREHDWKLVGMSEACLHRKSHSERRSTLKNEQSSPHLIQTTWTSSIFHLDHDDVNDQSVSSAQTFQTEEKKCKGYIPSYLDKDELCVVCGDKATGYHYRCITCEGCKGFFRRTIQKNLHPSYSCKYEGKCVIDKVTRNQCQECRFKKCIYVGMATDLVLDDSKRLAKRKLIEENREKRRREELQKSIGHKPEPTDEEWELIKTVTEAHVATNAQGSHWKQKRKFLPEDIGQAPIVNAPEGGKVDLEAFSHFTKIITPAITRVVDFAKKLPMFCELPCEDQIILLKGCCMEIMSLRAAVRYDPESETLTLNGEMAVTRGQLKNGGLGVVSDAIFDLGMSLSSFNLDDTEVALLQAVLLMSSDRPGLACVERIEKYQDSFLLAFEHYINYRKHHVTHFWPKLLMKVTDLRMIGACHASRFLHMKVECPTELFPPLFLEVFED
# Summary of the method: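 Agonist activity was read as beta-lactamase CCF4 fluorescence (405 ex, 460/530 em), scaled between DMSO (0%) and 10 nM T3 (100%), then Hill-fitted for EC50 and efficacy. HEK 293 TR-UAS-bla cells in 2% charcoal/dextran FBS medium were exposed 18 h at 37 C.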
# [2] = qHTS assay for small molecule activators of the nuclear factor-kappa B (NF-kB) signaling pathway (AID 651749; active means well fitted activation curve with a large enough effect in the signal ratio; the % refers to the signal ratio); settings: NF-kB-bla ME-180 cells, beta-lactamase FRET ratio, 16 h; activation: stronger effect = higher value
# Summary of the method: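 Activation measured after 16 hr compound treatment at 37C, 5% CO2, of 2,000 ME-180 cells/well stably expressing an NF-kB response element–driven beta-lactamase reporter, via FRET-disruption fluorescence.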
# [3] = target: Peroxisome proliferator-activated receptor alpha (Homo sapiens) (UniProt Q07869); assay: qHTS assay for small molecule agonists of the peroxisome proliferator-activated receptor alpha (PPARalpha) signaling pathway (AID 651778; active means well fitted curve in the direction sought with a large enough effect; an effect the other way counts as inactive or inconclusive); settings: PathHunter PPARalpha complementation, chemiluminescence, 6 h; stronger effect = higher value
# Sequence of Peroxisome proliferator-activated receptor alpha (Homo sapiens) (Q07869 whole entry, looked up): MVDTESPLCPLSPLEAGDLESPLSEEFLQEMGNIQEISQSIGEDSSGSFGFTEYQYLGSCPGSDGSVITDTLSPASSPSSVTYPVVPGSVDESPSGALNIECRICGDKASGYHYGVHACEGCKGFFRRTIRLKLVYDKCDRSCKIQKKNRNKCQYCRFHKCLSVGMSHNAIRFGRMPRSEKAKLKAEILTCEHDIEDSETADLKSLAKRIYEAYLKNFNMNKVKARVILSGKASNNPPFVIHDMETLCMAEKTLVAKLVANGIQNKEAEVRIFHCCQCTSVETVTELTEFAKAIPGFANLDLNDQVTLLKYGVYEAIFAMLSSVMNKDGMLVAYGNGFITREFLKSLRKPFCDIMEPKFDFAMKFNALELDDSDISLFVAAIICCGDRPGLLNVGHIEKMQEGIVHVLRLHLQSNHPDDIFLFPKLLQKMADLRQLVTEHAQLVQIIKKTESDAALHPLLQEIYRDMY
# Summary of the method: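 Chemiluminescence from complemented enzyme reported PPARalpha activation in cells after 6 hr of compound treatment at 37 C. The detection reagent was incubated for 60 min at room temperature, and compounds were scored as agonists.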
# [4] = qHTS assay for small molecule agonists of the antioxidant response element (ARE) signaling pathway measured by Nrf2-dependant transcriptional activity - cell viability counter screen (AID 720653; active means well fitted curve in the direction sought with a large enough effect in the repeat runs; an effect the other way counts as inactive or inconclusive); settings: ARE-bla HepG2 viability, CellTiter-Glo ATP luminescence, 16 h; max response: stronger effect = lower value
# Summary of the method: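 Cytotoxicity counter screen: intracellular ATP quantified by CellTiter-Glo luminescence in the same ARE-bla HepG2 plates, after 16 h compound exposure and a 2 h beta-lactamase substrate step.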
# [5] = qHTS assay for cell viability of the p53RE-bla HCT-116 cell line (AID 743292; active means well fitted curve in the direction sought with a large enough effect; an effect the other way counts as inactive or inconclusive; further: nearly all actives have a fitted effect of over 55% in size)
# Summary of the method: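 CellSensor p53RE-bla HCT-116 cells (4,000/well) pre-incubated 5 h at 37 C, then exposed to compounds in DMSO for 16 h at 37 C. Viability read as ATP content by CellTiter-Glo luminescence after 30 min at room temperature.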
# [6] = target: Cytochrome P450 2D6 (Homo sapiens) (UniProt P10635); assay: Cytochrome P450 family 2 subfamily D member 6 (CYP2D6) small molecule antagonists: luciferase biochemical (cell-free) qHTS assay (AID 1645840; active means well fitted curve in the direction sought with a large enough effect in the repeat runs; an effect the other way counts as inactive or inconclusive; further: nearly all actives have a fitted effect of over 55% in size; further: potency means the concentration at half of the fitted maximal effect)
# Sequence of Cytochrome P450 2D6 (Homo sapiens) (P10635 whole entry, looked up): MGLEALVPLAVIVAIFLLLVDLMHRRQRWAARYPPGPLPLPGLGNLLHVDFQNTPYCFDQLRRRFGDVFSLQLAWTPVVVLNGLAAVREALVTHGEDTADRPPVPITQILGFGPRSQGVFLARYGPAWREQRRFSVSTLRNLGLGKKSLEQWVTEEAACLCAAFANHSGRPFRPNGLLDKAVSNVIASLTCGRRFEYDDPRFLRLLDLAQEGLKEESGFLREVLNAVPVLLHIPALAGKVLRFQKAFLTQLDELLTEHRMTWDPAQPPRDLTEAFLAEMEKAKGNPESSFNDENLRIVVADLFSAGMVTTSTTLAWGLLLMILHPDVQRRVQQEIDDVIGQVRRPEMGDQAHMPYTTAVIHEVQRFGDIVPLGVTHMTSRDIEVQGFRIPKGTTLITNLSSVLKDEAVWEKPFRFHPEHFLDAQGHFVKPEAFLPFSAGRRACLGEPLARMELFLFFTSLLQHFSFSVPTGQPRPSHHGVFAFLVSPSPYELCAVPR
# Summary of the method: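 P450-Glo CYP2D6 system: proluciferin substrate converted by enzyme to luciferin, read by luminescence proportional to activity. Enzyme-substrate mix with compound 10 min at room temperature, then NADPH regeneration 1 h before detection reagent.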
# [7] = target: Cytochrome P450 2C9 (Homo sapiens) (UniProt P11712); assay: Cytochrome P450 family 2 subfamily C member 9 (CYP2C9) small molecule antagonists: luciferase biochemical (cell-free) qHTS assay (AID 1645842; active means well fitted curve in the direction sought with a large enough effect in the repeat runs; an effect the other way counts as inactive or inconclusive; further: nearly all actives have a fitted effect of over 55% in size; further: potency means the concentration at half of the fitted maximal effect)
# Sequence of Cytochrome P450 2C9 (Homo sapiens) (P11712 whole entry, looked up): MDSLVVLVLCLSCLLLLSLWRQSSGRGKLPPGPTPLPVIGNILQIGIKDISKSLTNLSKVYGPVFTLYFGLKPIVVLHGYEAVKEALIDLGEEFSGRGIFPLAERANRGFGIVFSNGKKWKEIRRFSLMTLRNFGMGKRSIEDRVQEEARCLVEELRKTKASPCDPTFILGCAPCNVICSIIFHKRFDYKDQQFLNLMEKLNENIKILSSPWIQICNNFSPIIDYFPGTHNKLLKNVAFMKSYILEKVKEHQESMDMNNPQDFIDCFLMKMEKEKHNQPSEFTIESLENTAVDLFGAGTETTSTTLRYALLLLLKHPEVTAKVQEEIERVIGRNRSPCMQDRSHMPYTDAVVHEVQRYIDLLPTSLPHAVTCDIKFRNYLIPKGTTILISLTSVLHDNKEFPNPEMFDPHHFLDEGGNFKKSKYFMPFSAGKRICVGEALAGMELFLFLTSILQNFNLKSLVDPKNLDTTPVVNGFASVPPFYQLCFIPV
# Summary of the method: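 P450-Glo CYP2C9 system: proluciferin substrate with enzyme in mix containing 0.4% BSA, 10 min at room temperature, then NADPH regeneration solution added and incubated 1 h at 37C. Detection reagent stopped reaction; luminescence read after 20 min as RLU.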
# [8] = target: Nuclear receptor subfamily 1 group I member 2 (Rattus norvegicus) (UniProt Q9R1A7); assay: qHTS assay for small molecule activators of the rat pregnane X receptor (rPXR) signaling pathway (AID 651751; call rule not given here); settings: rPXR reporter cells, luciferase (One-Glo), 24 h
# Sequence of Nuclear receptor subfamily 1 group I member 2 (Rattus norvegicus) (Q9R1A7 whole entry, looked up): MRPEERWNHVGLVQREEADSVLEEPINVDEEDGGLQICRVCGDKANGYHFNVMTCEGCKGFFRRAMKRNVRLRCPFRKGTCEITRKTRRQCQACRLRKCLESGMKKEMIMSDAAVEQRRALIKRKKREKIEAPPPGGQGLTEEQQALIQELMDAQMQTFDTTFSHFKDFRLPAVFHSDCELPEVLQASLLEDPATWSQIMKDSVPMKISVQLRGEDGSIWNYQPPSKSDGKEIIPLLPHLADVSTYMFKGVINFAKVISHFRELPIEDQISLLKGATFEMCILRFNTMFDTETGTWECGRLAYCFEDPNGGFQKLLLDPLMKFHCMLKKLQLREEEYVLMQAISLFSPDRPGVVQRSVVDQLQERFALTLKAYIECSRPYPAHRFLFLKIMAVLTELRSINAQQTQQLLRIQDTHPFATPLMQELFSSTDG
# [9] = qHTS assay for small molecule activators of the human pregnane X receptor (PXR) signaling pathway (AID 720659; call rule not given here)
# [10] = Vero cells viability qHTS for Zika virus inhibitors (AID 1347167; active means well fitted curve in the direction sought with a large enough effect; an effect the other way counts as inactive or inconclusive)
# Summary of the method: (§1)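 Luminescent ATP readout (CellTiter Glo) after 30 min at 37 degrees C gives viability; cells in DMEM + 4% FBS were treated 24 to 48 hours with compound, following overnight attachment.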
# [11] = HepG2 cells viability qHTS for Zika virus inhibitors (AID 1347168; active means well fitted curve in the direction sought with a large enough effect; an effect the other way counts as inactive or inconclusive)
# Summary of the method: as §1
# [12] = Tertiary RLuc qRT-PCR qHTS assay for Zika virus inhibitors (AID 1347169; active means well fitted curve in the direction sought with a large enough effect; an effect the other way counts as inactive or inconclusive; further: nearly all actives have a fitted effect of over 55% in size; further: potency means the concentration at half of the fitted maximal effect; on activity change, negative = inhibition: top concentration of the series differs between compounds)
# Summary of the method: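 Vero cells (1,000/well) infected with recombinant ZIKV-RLuc (Cambodian) at MOI 1-2 after compound addition, 48-72 hrs at 37 degrees C. Live-cell Renilla luciferase substrate added; luminescence read after 1-1.5 hrs.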
# [13] = Primary qHTS for inhibitors of MERS-S pseudo-typed particle cell entry (AID 1479149); further: nearly all actives have a fitted effect of over 60% in size
# [14] = Primary qHTS for inhibitors of SARS-S pseudo-typed particle cell entry (AID 1479145); further: nearly all actives have a fitted effect of over 45% in size
# [15] = qHTS Assay for Lipid Storage Modulators (AID 1519); settings: Drosophila S3 cells, BODIPY lipid droplet/cell ratio, laser cytometry, cells loaded with oleic acid
# Summary of the method: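 Cells seeded at 5,000 per well were treated with compounds over a concentration series and loaded with oleic acid (400 uM, as added). Lipid droplet fluorescence (488 nm excitation, 500-530 nm channel) was read by laser-scanning cytometry and normalized to 20 uM Triacsin C.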
# [16] = Confirmatory qHTS for activators (rescue) of SARS-CoV-2 Cytopathic Effect (CPE) (AID 1508606); further: nearly all actives have a fitted effect of over 70% in size; further: potency means the concentration at half of the fitted maximal effect
# [17] = measured here: cell count channel max response
# [18] = measured here: lipid channel max response
smiles,measurement,setting,value
COC(=O)c1ccccc1C(=O)OC,Potency,[1],inactive
same,activation,[2],-0.143% (inactive) and 1.34% (inactive)
same,max response,[3],0.0123% (inactive) and 4.21% (inactive)
same,max response,[4],8.24% (inactive) and 6.8% (inactive)
same,outcome,[5],inactive
same,Potency,[6],inactive
same,Potency,[7],inactive
same,max response,[8],5.6% (inactive) and 2.87% (inactive)
same,outcome,[9],inactive
C[C@H]1[C@H]2Cc3ccc(O)cc3[C@]1(C)CCN2CCc1ccccc1,Potency,[10],inactive
same,Potency,[11],inactive
same,Potency,[12],47.5 µM (active)
CCOC(=O)C1(c2ccccc2)CCCN(C)CC1 (configuration not stated),Potency,[13],inactive
OCCN(CCO)CCO,Potency,[1],inactive
same,activation,[2],-1.09% (inactive)
same,max response,[3],-0.143% (inactive)
same,max response,[4],-4.95% (inactive)
same,outcome,[5],inactive
same,Potency,[13],inactive
same,max response,[8],-1.5% (inactive)
same,outcome,[9],inactive
CC(C)C[C@H]1C(=O)N2CCC[C@H]2[C@]2(O)O[C@](NC(=O)[C@@H]3C[C@@H]4c5cccc6[nH]cc(c56)C[C@H]4N(C)C3)(C(C)C)C(=O)N12,Potency,[14],inactive
same,Potency,[13],inactive
CC(=O)[C@@]1(O)CC[C@H]2[C@@H]3CCC4=CC(=O)CC[C@]4(C)C3(F)[C@@H](O)C[C@@]21C (some centres not stated),Potency,[13],inactive
Cc1nnc2n1-c1sc(Br)cc1C(c1ccccc1Cl)=NC2,Potency,[13],inactive
CNC(C)CC1CCCCC1 (configuration not stated),Potency,[13],inactive
CN1CC[C@@]23CCCC[C@@H]2[C@@H]1Cc1ccc(O)cc13,Potency,[10],inactive
same,Potency,[11],inactive
same,Potency,[12],inactive
Cc1ccc2c(c1)[C@]13CCCC[C@@H]1[C@H](C2)N(C)CC3,Potency,[10],inactive
same,Potency,[11],inactive
CCOc1cc(C=O)ccc1O,Potency,[1],inactive
same,activation,[2],-0.0137% (inactive) and -0.605% (inactive)
same,max response,[3],-3.28% (inactive) and -2.59% (inactive)
same,max response,[4],-16.9% (inactive) and 0.643% (inactive)
same,outcome,[5],inactive
same,Potency,[6],inactive
same,Potency,[7],inactive
same,max response,[8],-3.58% (inactive) and -0.453% (inactive)
same,outcome,[9],inactive
C[N+](C)(C)CC(=O)[O-],"activity change, negative = inhibition",[15]; at 57.5 µM (top of the series),3.78% (inactive)
same,max response,[15]; [17],0.576%
same,max response,[15]; [18],6.22%
CCOP(=S)(OCC)SCSc1ccc(Cl)cc1,Potency,[6],9.52 µM (active)
same,Potency,[7],0.213 µM (active)
CCCCNC(C)(C)[P+](=O)O,Potency,[6],inactive
same,Potency,[7],inactive
COC(=O)[C@H]1[C@@H](OC(=O)c2ccccc2)C[C@@H]2CC[C@H]1N2C,Potency,[14],inactive
same,Potency,[13],inactive
O=C(O)CCn1c2c(c3ccccc31)C[C@H](NS(=O)(=O)c1ccc(F)cc1)CC2,Potency,[14],inactive
same,Potency,[13],inactive
CCCCCCCCCCCCCCCCCCCCCCO,outcome,[14],inactive [at 0.573 µM]
same,outcome,[13],inactive [at 0.573 µM]
O=C(O)CCC=CCC[C@@H]1[C@H](N2CCCCC2)[C@@H](O)C[C@@H]1OCc1ccc(-c2ccccc2)cc1,Potency,[13],inactive
CCCCCCCCCCCCc1ccc(S(=O)(=O)Nc2nncs2)cc1,Potency,[16],inactive
CN1c2cc(O)c(N=NC(N)=O)cc2CC1S(=O)(=O)O (configuration not stated),Potency,[14],inactive
same,Potency,[13],inactive
CCc1nc(-c2cccc(C)c2)c(-c2ccnc(NC(=O)c3ccccc3)c2)s1,Potency,[16],inactive
COC1=C(OC)C(=O)C(CC=C(C)CCC=C(C)CCC=C(C)CCC=C(C)CCC=C(C)CCC=C(C)CCC=C(C)CCC=C(C)CCC=C(C)CCC=C(C)C)=C(C)C1=O,outcome,[14],inactive [at 5.34 µM]
same,outcome,[13],inactive [at 5.34 µM]
COc1ccc(C2(C#N)CCC(C(=O)O)CC2)cc1OC1CCCC1 (configuration not stated),Potency,[13],inactive
C[C@@H]1CCO[C@H]2Cn3cc(C(=O)NCc4ccc(F)cc4F)c(=O)c(O)c3C(=O)N12,Potency,[14],inactive
same,Potency,[13],inactive
CCOC(=O)c1c(CSc2ccccc2)n(C)c2cc(Br)c(O)c(CN(C)C)c12,Potency,[16],11.2 µM (active)
CCCCCCCCCC(=O)N[C@@H](Cc1c[nH]c2ccccc12)C(=O)N[C@H](CC(N)=O)C(=O)N[C@@H](CC(=O)O)C(=O)N[C@@H]1C(=O)NCC(=O)N[C@@H](CCCN)C(=O)N[C@@H](CC(=O)O)C(=O)N[C@H](C)C(=O)N[C@@H](CC(=O)O)C(=O)NCC(=O)N[C@H](CO)C(=O)N[C@@H]([C@@H](C)CC(=O)O)C(=O)N[C@@H](CC(=O)c2ccccc2N)C(=O)O[C@@H]1C,Potency,[14],inactive
same,Potency,[13],inactive
CN1C(C(=O)Nc2ccccn2)=C(O)c2sc(Cl)cc2S1(=O)=O,Potency,[14],inactive
same,Potency,[13],inactive
N#Cc1ccc(Oc2ccc3c(c2)COB3O)cc1,Potency,[13],inactive
CN1[C@H]2CC(OC(=O)[C@@H](CO)c3ccccc3)C[C@H]1[C@H]1O[C@H]12 (some centres not stated),"activity change, negative = inhibition",[15]; at 25.7 µM (top of the series),-0.085% (inactive)
same,max response,[15]; [17],9.59%
same,max response,[15]; [18],10.6%

# Source: PubChem BioAssay (NCATS)
